Assay results taken from PubChem BioAssay AID1347076 (National Center for Advancing Translational Sciences (NCATS), 2019).
The whole screen tested about 400,000 compounds, of which about 13,000 (3.2%) were called active. Not shown: some 18% with an inconclusive outcome. The call rests on the fitted dose curve; in most records, active means well fitted cell-killing curve with a large enough effect; inconclusive means small, poorly fitted or top-dose-only effect, or effect the other way; inactive means flat fitted curve, though single readings scatter. Only a selection was taken, and actives are over-represented in it overall.

Experiment: qHTS assay for MDR1-selective chemotherapeutics: Primary screen using the drug-selected MDR subline cells KB-V1; further: nearly all actives have a fitted effect of over 60% in size
Details: KB-V1 MDR cells viability, CellTiter-Glo, 72 h; series mostly up to 46.1 µM; activity change, negative = cytotoxicity: at the top concentration
Summary of the method: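 qHTS viability screen in drug-selected KB-V1 MDR cells: 72 h compound treatment at 37 degrees C, ATP luminescence end point.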
On the % scale 0 is the no-effect control and ±100 the full control effect; potency means the concentration at half of the fitted maximal effect.

Structure (SMILES) | activity change, negative = cytotoxicity | Potency
CCCCS(=O)(=O)c1oc(-c2cccs2)nc1S(=O)(=O)c1ccccc1 | -0.671% (inactive) | –
O=C1O/C(=C\c2ccc(O)cc2)C(O)=C1c1ccc(O)cc1 | -8.38% (inactive) | –
O=C(Nc1ccc(S(=O)(=O)Nc2ncccn2)cc1)c1cncc(Br)c1 | 0% (inactive) | –
CC1(C)C=Cc2c(ccc(C(=O)/C=C/c3ccccc3)c2O)O1 | 0% (inactive) | –
C[C@H]1CN([C@@H](C)CO)C(=O)CCCn2cc(nn2)CO[C@@H]1CN(C)C(=O)Nc1ccccc1 | 12.8% (inactive) | –
CCOc1ccc(CCN2C(=O)C(=O)N([C@@H](Cc3ccc(O)cc3)CN3CCC[C@H]3CN3C(=O)C(=O)NC[C@@H]3CC(C)C)C[C@@H]2Cc2ccccc2)cc1 | -3.43% (inactive) | –
CCNC(=O)C1(C)CCCN(C(=O)c2c(C)noc2C)C1 (stereo not given) | -1.18% (inactive) | –
COc1ccc(C(=O)CC(=O)C(=O)Nc2cc([N+](=O)[O-])ccc2OC)cc1 | -1.07% (inactive) | –
Cn1c(=N)n(CC(O)c2ccccc2)c2ccccc21 (stereo not given) | 0.812% (inactive) | –
CCOC(=O)c1cn(Cc2cccc(C)c2)nn1 | 10.5% (inactive) | –
O=C1NC[C@H](CCCCN2C[C@H](Cc3ccccc3)N(Cc3ccccc3)C(=O)C2=O)N(CCc2ccc(O)cc2)C1=O | 1.62% (inactive) | –
CCCCn1c(CNC(=O)C23CC4CC(CC(C4)C2)C3)nnc1SCC(=O)Nc1ccc(C)cc1 | -26.2% (inactive) | –
Cc1ccc(C(C)(C)C)c(OCCCCN2CCCC2)c1 | – | 20.6 µM (active)
O=C(/C=C\c1ccc2c(c1)OCO2)NC1(C(=O)Nc2ccc3c(c2)OCCO3)CCCCC1 | 0.694% (inactive) | –
COc1ccc(S(=O)(=O)N2CCC(C(=O)N3CCOCC3)CC2)cc1OC | 3.64% (inactive) | –
CC(=O)Nc1ccc(C=Cc2ccc([N+](=O)[O-])cc2)cc1 | 8.12% (inactive) | –
CN1CCN(C(=O)CCc2nc(-c3ccc(Cl)cc3)no2)CC1 | -19% (inactive) | –
CN(C(=O)Cn1nnc(-c2ccc(F)cc2)n1)C1CCS(=O)(=O)C1 (stereo not given) | 12.2% (inactive) | –
Cc1cccc(C(=O)OCC(=O)Nc2ccc(F)cc2)c1 | 2.36% (inactive) | –
O=C(OC/C=C/CSc1nnc(-c2cccc3ccccc23)o1)c1ccc(F)cc1 | -4.97% (inactive) | –
COc1cc(NC(=O)C2CC(c3ccccc3O)=NO2)c(OC)cc1Cl (stereo not given) | 0.517% (inactive) | –
CCOc1ccc(NC(=O)Nc2cc(C)ccc2OC)cc1 | – | 14.6 µM (active)
Cc1ccc(C)c(NC(=S)NNC(=O)c2csc(C)c2)c1 | – | 18.4 µM (active)
COCCNC(=O)C1C(=O)Nc2ccccc2C(=O)N1c1ccc2c(c1)OCCO2 (stereo not given) | -6.15% (inactive) | –
O=C(c1ccccc1)c1cc(-c2ccccn2)c(N2CCOCC2)s1 | – | 8.2 µM (active)

Structure (SMILES) | activity change, negative = cytotoxicity | Potency
COc1ccccc1N1CCN(C(=O)c2cn(-c3ccccc3)nc2-c2cccnc2)CC1 | -21.6% (inactive) | –
CCSc1ccccc1C(=O)NCc1ccc(OC)cc1 | – | 20.6 µM (active)
Cc1cccc(CN2CCN(C3CN(Cc4ccccc4)S(=O)(=O)C3)CC2)c1 (stereo not given) | 1.24% (inactive) | –
CCN(CC(=O)Nc1ccc(NC(C)=O)cc1)C(=O)C1CC(=O)N(c2ccc3c(c2)OCCO3)C1 (stereo not given) | 24.5% (inactive) | –
Cn1c(=O)[nH]c(=O)c2c1nc(Br)n2CCCCSc1nc2ccccc2o1 | -10.4% (inactive) | –
COc1cccc(CNC(=O)c2nnn(CC(=O)Nc3cc(Cl)ccc3C)c2N)c1 | 2.29% (inactive) | –
CSc1cccc(NC(=O)CSc2ccccc2)c1 | -4.26% (inactive) | –
O=C(C[C@H]1C[C@@H]2c3cc(NC(=O)C4CCC4)ccc3O[C@@H]2[C@H](CO)O1)NC1CCCCC1 | 10.9% (inactive) | –
COc1ccc(C(=O)Nc2c(Cl)cc(Cl)cc2C(=O)N2CCC(C)CC2)cc1 | – | 3.26 µM (active)
COc1ccc(C(=O)Oc2cc(/C=N/NS(=O)(=O)c3ccc(C)cc3)ccc2OC)cc1 | – | 14.6 µM (active)
C[C@H](CO)N1C[C@H](C)[C@@H](CN(C)S(=O)(=O)c2ccc(F)cc2)OCc2cnnn2CCCC1=O | 11.7% (inactive) | –
CCc1nnc(SCC(=O)Nc2cc(OC)ccc2OC)nc1CC | -12.3% (inactive) | –
COc1cccc(NC(=O)N(C)C[C@@H]2Oc3ncc(Br)cc3C(=O)N([C@@H](C)CO)C[C@H]2C)c1 | -16.2% (inactive) | –
CC(C)(C)OC(=O)NNc1c2ccccc2nc2ccccc12 | – | 9.2 µM (active)
Cc1nn(C)c2c1c(C(F)(F)F)cc(=O)n2C(C)C(=O)NCc1ccc(Cl)cc1 (stereo not given) | 4.71% (inactive) | –
C=CCn1c(SCc2csc(C)n2)nc2scc(-c3ccc(C)o3)c2c1=O | – | 11.6 µM (active)
N#CCCC(C#N)(c1cccnc1)N1CCOCC1 (stereo not given) | 26.1% (inactive) | –
COc1ccc(S(=O)(=O)N2CCCCC2c2cc(C(=O)NCc3ccc(F)cc3)no2)cc1 (stereo not given) | -24.5% (inactive) | –
Fc1ccc(CSc2nnc(-c3cc4c(s3)-c3ccccc3CC4)o2)cc1 | – | 20.6 µM (active)
Cc1cc2c(cc1C)NC(c1ccccn1)C1=C(CC(C)(C)CC1=O)N2 (stereo not given) | -1.56% (inactive) | –
CN1C[C@@H](CO)O[C@@H](n2cnc3c(N4CCN(CCO)CC4)ncnc32)C1 | 7.63% (inactive) | –
Cc1ccc(S(=O)(=O)N2C[C@H]3C(=O)C[C@@H](c4cccc5ccccc45)N(S(=O)(=O)c4ccc(C)cc4)[C@H]3C[C@H]2c2ccc(Cl)cc2)cc1 | 7.7% (inactive) | –
CC(=O)Nc1ccc(Nc2cc(C)nc(Nc3ccc(NC(C)=O)cc3)n2)cc1 | 0.471% (inactive) | –
CC(C)NC(=O)C1(C)CCCCN1Cc1cccc(C(F)(F)F)c1 (stereo not given) | -13.8% (inactive) | –
CC1CCCN(CC(O)COCc2ccccc2)C1 (stereo not given) | 6.78% (inactive) | –

Structure (SMILES) | activity change, negative = cytotoxicity | Potency
CC1CC(NC(=S)N(C)C)CC(C)(C)C1 (stereo not given) | -7.02% (inactive) | –
O=S(=O)(Nc1ccccn1)c1cccc(S(=O)(=O)c2ccc(Cl)cc2)c1 | -22.4% (inactive) | –
N#C/C(=C\c1ccc(-c2cccc([N+](=O)[O-])c2)o1)C(=O)NCCN1CCOCC1 | -8.35% (inactive) | –
O=C(Nc1nnc(-c2ccc(Cl)cc2)o1)c1ccccc1Br | – | 6.51 µM (active)
COc1ccc(CNC(=O)c2c(C)cc(=O)oc2C)cc1OC | 13.8% (inactive) | –
COCC(C)n1c(SCc2ccc(C(=O)OC)o2)nc2ccccc2c1=O (stereo not given) | -7.31% (inactive) | –
Cc1cc(=O)oc2cc(OCC3CC(c4ccccc4Cl)=NO3)ccc12 (stereo not given) | – | 1.16 µM (active)
Cc1ccc(NC(=O)Cn2cccc2C2=NC(c3ccccc3)CO2)c(C)c1 (stereo not given) | – | 16.4 µM (active)
Cc1noc(C)c1S(=O)(=O)Nc1cc(C(F)(F)F)ccc1N1CCOCC1 | -15.2% (inactive) | –
N#Cc1ccc(C2N=C(c3ccccc3)NO2)cc1 (stereo not given) | – | 18.4 µM (active)
CN(N=O)c1ccc(C=C2c3ccccc3-c3ccccc32)cc1 | 3.84% (inactive) | –
Cc1ccc(NC(=O)c2oc3ccccc3c2C)c([N+](=O)[O-])c1 | -19.5% (inactive) | –
COCCCN1C(=O)C(CC(=O)NCc2cccs2)CC(C(=O)N2CCOCC2)=C1C (stereo not given) | 0% (inactive) | –
Oc1ccccc1-c1nc2ccc(Cl)cn2c1Nc1ccc2c(c1)OCCO2 | 0.195% (inactive) | –
CCc1ccccc1NC(=O)/C(=C/c1ccccc1)c1ccccc1 | -26.7% (inactive) | –
Cc1[nH]n(-c2cccc(Cl)c2)c(=O)c1/C=N/n1c(C)nc2ccccc2c1=O | – | 7.31 µM (active)
COc1cccc(C(=O)OCC(=O)c2[nH]c(C)c(C(C)=O)c2C)c1 | -9.26% (inactive) | –
Cc1csc(SCC(=O)Nc2ccc(C)c(S(=O)(=O)N(C)C)c2)n1 | -23.4% (inactive) | –
COc1ccc(OC)c(NC(=O)C2(C)CCN2C(=O)Cc2ccccc2)c1 (stereo not given) | 2.49% (inactive) | –
COc1cc(CNC(=O)c2cc3n(n2)CCCN(Cc2cccc(F)c2)C3=O)cc(OC)c1OC | 1.03% (inactive) | –
Cc1cc(-c2n[nH]c(=S)n2/N=C/C(Br)=C/c2ccccc2)n[nH]1 | – | 10.3 µM (active)
O=C(Nc1ccc(F)cc1F)c1cnn(-c2ccc(F)cc2)c1-n1cccc1 | -13.2% (inactive) | –
CC(=O)Nc1ccc2c3c(ccc([N+](=O)[O-])c13)CC2 | 27% (inactive) | –
COc1cccc(OC)c1C(=O)N1CCN(Cc2ccccc2F)CC1 | 2.02% (inactive) | –
Cc1ccccc1NC(=O)c1cc(S(=O)(=O)Nc2cccc(C(=O)O)c2)ccc1Cl | 28% (inactive) | –

Structure (SMILES) | activity change, negative = cytotoxicity | Potency
CCn1nccc1C(=O)Nc1ccc(Cl)c(Cl)c1 | – | inactive
CCOc1ccc(NC(=O)C(CC(C)C)N2Cc3ccccc3C2=O)cc1 (stereo not given) | -6.07% (inactive) | –
COc1ccc(CNS(=O)(=O)c2cc(-c3cc(C)no3)ccc2C(C)C)cc1 | – | 13 µM (active)
COc1ccc(/C=C/c2ccccn2)cc1OC | -2.57% (inactive) | –
CNC[C@H]1OCc2cnnn2CCCC(=O)N([C@H](C)CO)C[C@@H]1C | -19.9% (inactive) | –
CN(Cc1cccnc1)C(=O)c1cc(COc2ccc3ncccc3c2)on1 | – | 5.17 µM (active)
O=C(CNC(=O)c1ccccc1)Oc1ccc([N+](=O)[O-])cc1 | 18.4% (inactive) | –
COc1ccccc1NC(=O)CN(c1ccccc1OC)S(=O)(=O)c1ccccc1 | 0% (inactive) | –
O=C(NCc1cccnc1)c1cc(C2CCCN(C(=O)C3CCCCC3)C2)on1 (stereo not given) | 3.13% (inactive) | –
Cc1ccccc1NC(=O)c1ccc(COc2ccc3c(C)cc(=O)oc3c2)cc1 | -1.61% (inactive) | –
CC1=C(C(=O)N(C)C)CC(CC(=O)NCCN2CCOCC2)C(=O)N1Cc1ccccc1 (stereo not given) | -5.99% (inactive) | –
CCC(=O)N1CCc2cc(Br)cc(S(=O)(=O)CCC(=O)NCc3ccccc3OC)c21 | 24.4% (inactive) | –
C[C@@H]1CN([C@H](C)CO)C(=O)CCCn2nncc2CO[C@@H]1CN(C)C(=O)OCc1ccccc1 | -11% (inactive) | –
CCc1nc2nc(C)cc(Nc3ccc(F)c(Cl)c3)n2n1 | 1.62% (inactive) | –
COc1ccc(-c2nn(-c3ccccc3)cc2C(=O)Nc2nccs2)cc1OC | -9.36% (inactive) | –
CC(Cc1cccs1)NC(=O)c1cccc(Cl)c1 (stereo not given) | -0.81% (inactive) | –
COc1ccc(CNC(=O)CCn2cccc2)cc1 | 5.31% (inactive) | –
CC1(C(=O)Nc2cccc3cccnc23)CCN1C(=O)CCC1CCCC1 (stereo not given) | 3.6% (inactive) | –
COc1cccc(CNC(=O)C(NS(=O)(=O)c2ccc3nc(C)sc3c2)C(C)C)c1 (stereo not given) | -18.7% (inactive) | –
Cc1ccc(Cn2c(C)c3cnn(CC(=O)NCc4ccccc4)c(=O)c3c2C)cc1 | -13.6% (inactive) | –
CCOc1ncccc1C(=O)Nc1ccc2c(c1)OCCO2 | -3.64% (inactive) | –
O=[N+]([O-])c1ccc(S(=O)(=O)N2CCN(c3nc(-c4ccccc4)nc4ccccc34)CC2)cc1 | 0% (inactive) | –
CSc1ncnc2c1ncn2CC(=O)C1CCC2C3CCC4=CC(=O)CCC4(C)C3CCC12C (stereo not given) | – | 23.1 µM (active)
COc1ccc(N2c3ccccc3CN(Cc3ccccc3)[C@@H](C)[C@H]2Cc2ccc(-c3ccccc3)cc2)cc1 | 2.89% (inactive) | –
COc1ccc(OCCn2cc(C(=O)C3CCCCC3)c3ccccc32)cc1 | -19% (inactive) | –
